Screens as filed in PubChem BioAssay.
ALOX12 inh: Primary qHTS assay for inhibitors of human arachidonate 12S-lipoxygenase (ALOX12): Round 2. Polyunsaturated fatty acid lipoxygenase ALOX12 (Homo sapiens), P18054. purified 12hLO, xylenol orange hydroperoxide absorbance. Potency, µM (titrated, usually from 108 µM), most hits filed as inhibitors. actives 1.1% (n = 580,000)
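Purified human 12hLO at 150 nM in 25 mM Hepes, 0.01% Triton X-100, pH 7.0, preincubated 15 min at room temperature with compound. Reaction started with 40 uM arachidonic acid, 30 min at room temperature. Hydroperoxide measured by Fe-xylenol orange, 573/405 nm absorbance ratio.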
VDR inh: Inhibitors of the vitamin D receptor (VDR): qHTS; Vitamin D3 receptor (Homo sapiens), P11473; VDR-SRC2-3 peptide fluorescence polarization, 2 h; Potency, µM, hits mostly inhibitors; actives 0.93% (n = 400,000)
Target sequence (P11473 whole entry, looked up): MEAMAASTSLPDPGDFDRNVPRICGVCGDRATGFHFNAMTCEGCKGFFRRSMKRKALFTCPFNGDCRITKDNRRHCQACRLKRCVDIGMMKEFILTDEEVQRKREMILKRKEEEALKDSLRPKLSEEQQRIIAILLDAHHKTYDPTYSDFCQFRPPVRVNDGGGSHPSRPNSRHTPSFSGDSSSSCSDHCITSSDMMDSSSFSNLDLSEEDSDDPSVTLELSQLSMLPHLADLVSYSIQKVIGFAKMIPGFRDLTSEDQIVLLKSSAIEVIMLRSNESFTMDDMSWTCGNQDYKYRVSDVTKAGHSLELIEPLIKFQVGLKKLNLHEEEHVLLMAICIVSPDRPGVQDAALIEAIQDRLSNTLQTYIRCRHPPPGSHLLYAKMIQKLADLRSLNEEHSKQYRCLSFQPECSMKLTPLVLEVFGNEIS
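Inhibition of the VDR/SRC2-3 peptide interaction is quantified by fluorescence polarization. Compounds (23 nl, pintool) incubate with the reagents for 2 hours at ambient room temperature.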
PLK1 PBD inh: qHTS for Inhibitors of PLK1-PDB (polo-like kinase 1 - polo-box domain): Primary Screen. Serine/threonine-protein kinase PLK1 (Homo sapiens), P53350. Plk1 PBD binding of FITC phosphopeptide, fluorescence polarization. Potency, µM, most hits filed as inhibitors. actives 2.8% (n = 360,000); also: series mostly up to about 57 µM; nearly all actives have a fitted effect of over 65% in size
Sfp PPTase inh: qHTS Assay for Inhibitors of Bacillus subtilis Sfp phosphopantetheinyl transferase (PPTase); actives 3.5% (n = 310,000); AID 1490, 2009; Biochemical Sfp PPTase activity, qHTS; 4'-phosphopantetheinyl transferase ffp (Bacillus subtilis), Q9F4F7; Potency, µM, most hits filed as inhibitors;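 also: the enzyme is Sfp with the accession as filed and its product quenches rhodamine fluorescence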
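Step 1, compound plus 15 nM Sfp-PPTase, 15 min, room temperature. Step 2, add rhodamine-CoA (5 uM) and BHQ-2-YbbR (12.5 uM). Step 3, read 525/598 nm fluorescence at 0 and 30 min.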
VDR inh confirm: qHTS for Inhibitors of the vitamin D receptor (VDR): Hit Validation in Primary Screen | VDR-coactivator inhibition assay, qHTS confirmation | AID 602199, 2012 | shares compounds with VDR inh | Potency, µM, most hits filed as inhibitors | actives 89% (n = 840)
VDR FP fluor: qHTS for Inhibitors of the vitamin D receptor (VDR): Hit Validation using a Fluorescein Assay; shares compounds with VDR inh; VDR-coactivator binding, fluorescein fluorescence polarization; Potency, µM (top dose mostly 57.1 µM), hits mostly inhibitors; actives 48% (n = 840); AID 602200, 2012
VDR bla reporter: qHTS for Inhibitors of the vitamin D receptor (VDR): Hit Validation using a Beta-Lactamase Assay. VDR beta-lactamase reporter cells, FRET ratio; cells co-treated with VDR agonist LG190178. Potency, µM (doses to about 46.1 µM), usual class: inhibitors. shares compounds with VDR inh. AID 602202, 2012. actives 23% (n = 840)
VDR cytotox: qHTS for Inhibitors of the vitamin D receptor (VDR): Hit Validation using a Cytotoxicity Assay | actives 18% (n = 840) | shares compounds with VDR inh | Potency, µM (highest dose often 48.3 µM), hits mostly cytotoxic | cytotoxicity counter-screen, cell viability, qHTS; also: nearly all actives have a fitted effect of over 75% in size
TbPYK inh: qHTS of Trypanosoma Brucei Inhibitors: Confirmatory Assay for Cherry-picked Compounds; shares compounds with PLK1 PBD inh; recombinant TbPYK, Kinase-Glo ATP luminescence; Potency, µM (series often up to 76.9 µM), actives largely listed as inhibitors; actives 67% (n = 890); also: nearly all actives have a fitted effect of over 70% in size
TbPYK orthogonal: qHTS of Trypanosoma Brucei Inhibitors: Orthogonal Assay for Cherry-picked Compounds; shares compounds with PLK1 PBD inh; recombinant TbPYK, ADP-Glo luminescence, 60 min; Potency, µM (top dose mostly 76.9 µM), actives largely listed as inhibitors; actives 62% (n = 890); also: nearly all actives have a fitted effect of over 75% in size
Each line names hits and unclear results; the compound was inactive in the other large screens (follow-up assays come after a bar, where shown). An excerpt weighted towards active compounds, which were near 4.2% of everything screened. Calls follow the shape of the dose curve; as a rule, active = well fitted curve in the direction sought with a large enough effect; inconclusive = small, poorly fitted or top-dose-only effect, or another doubt; inactive = no such curve, though single readings can be large; an effect the other way counts as inactive or inconclusive.

Cc1nn(Cc2ccccc2)c(C)c1C=C1C(=O)NC(=S)NC1=O	ALOX12 inh inconclusive, VDR inh 25.1µM, PLK1 PBD inh 15µM | VDR inh confirm 9.47 | VDR FP fluor inconclusive | VDR bla reporter inconclusive | VDR cytotox inactive | TbPYK inh 6.31µM | TbPYK orthogonal inconclusive
O=C1NC(=O)C(=Cc2ccc(Sc3ccccc3)o2)C(=O)N1	ALOX12 inh inconclusive, VDR inh 39.8µM, PLK1 PBD inh 0.67µM, Sfp PPTase inh 25.1µM | VDR inh confirm 10.6 | VDR FP fluor inconclusive | VDR bla reporter inconclusive | VDR cytotox inconclusive | TbPYK inh 31.6µM | TbPYK orthogonal 35.5µM
CN1C(=O)NC(=O)/C(=C\C=C\c2ccccc2[N+](=O)[O-])C1=O	ALOX12 inh inconclusive, VDR inh 11.2µM, PLK1 PBD inh 1.19µM, Sfp PPTase inh 17.8µM | VDR inh confirm 4.23 | VDR FP fluor inconclusive | VDR bla reporter inconclusive | VDR cytotox inactive | TbPYK inh 15.8µM | TbPYK orthogonal 31.6µM
CC1CCN(C(CC(=O)c2ccccc2)C(=O)c2ccccc2)CC1 (configuration not stated)	ALOX12 inh 8.91µM, VDR inh 25.1µM, PLK1 PBD inh inconclusive (no result: Sfp PPTase inh) | VDR inh confirm 10.6 | VDR FP fluor inconclusive | VDR bla reporter inconclusive | VDR cytotox inconclusive | TbPYK inh 20µM | TbPYK orthogonal 12.6µM
COc1cccc(C2CC3C(=O)C=CC2N3Cc2ccccc2)c1 (configuration not stated)	ALOX12 inh inconclusive, VDR inh inconclusive | VDR inh confirm 17.8 | VDR FP fluor inconclusive | VDR bla reporter 20.6µM | VDR cytotox inactive
[N-]=[N+]=NCc1cn2cccnc2n1	Sfp PPTase inh inconclusive
CC1(C)OC(c2ccccc2)=C/C(=C/C=C2C(=O)NC(=O)NC2=O)O1	none
O=C(O)CCC(=O)NCCC1=c2ccccc2=N/C1=C\c1c(O)n(Cc2ccc(F)cc2)c(=S)[nH]c1=O	ALOX12 inh inconclusive, VDR inh 20µM, PLK1 PBD inh 1.19µM, Sfp PPTase inh 35.5µM | VDR inh confirm 5.97 | VDR FP fluor inconclusive | VDR bla reporter inactive | VDR cytotox inactive | TbPYK inh 4.47µM | TbPYK orthogonal 14.1µM
O=C(O)CCCOc1ccc(Cl)cc1Cl	none
Cc1[nH]nc2c1C(c1ccc(-c3ccccc3)o1)SCC(=O)N2 (configuration not stated)	none (no result: VDR inh, PLK1 PBD inh, Sfp PPTase inh)
CN1/C(=C\C=C2C(=O)NC(=O)NC2=O)C(C)(C)c2ccccc21	none
O=C(NC1CC1)[C@H]1CN2CCC1C[C@@H]2Cn1cc(CC2CCCCC2)nn1 (some centres not stated)	none (no result: VDR inh, PLK1 PBD inh, Sfp PPTase inh)
COc1cc(/C=C2\C(=O)NC(=O)N(c3ccccc3)C2=O)c([N+](=O)[O-])cc1OC	ALOX12 inh inconclusive, VDR inh 44.7µM, PLK1 PBD inh 11.9µM, Sfp PPTase inh 39.8µM | VDR inh confirm 26.7 | VDR FP fluor 20µM | VDR bla reporter inactive | VDR cytotox inactive | TbPYK inh 15.8µM | TbPYK orthogonal 35.5µM
CC(C)(C)n1nnnc1C(CCc1ccccc1)N1CCC(n2c(=O)[nH]c3ccccc32)CC1 (configuration not stated)	none (no result: VDR inh, Sfp PPTase inh)
O=S(=O)(/C(=C\c1ccc(C(F)(F)F)cc1)c1nc2ccccc2[nH]1)c1ccccc1	VDR inh 14.1µM (no result: ALOX12 inh, Sfp PPTase inh) | VDR inh confirm 2.67 | VDR FP fluor inconclusive | VDR bla reporter 5.17µM | VDR cytotox inconclusive
CN1C(=O)[C@H]2CN(Cc3ccccc3)C[C@H]2C1=O	none (no result: VDR inh, PLK1 PBD inh, Sfp PPTase inh)
O=C(N/N=C/c1c(O)n(Cc2ccc(F)cc2)c(=O)[nH]c1=O)c1ccccc1	none
COC(=O)C1=C(C(=O)OC)SC2(S1)C(C(=O)OC)=C(C(=O)OC)Sc1c2ssc1=O	ALOX12 inh inconclusive, VDR inh 2µM, PLK1 PBD inh 1.19µM (no result: Sfp PPTase inh) | TbPYK inh 11.2µM | TbPYK orthogonal 14.1µM
O=C1NC(=O)C(=Cc2cccc(OCCOc3ccccc3)c2)C(=O)N1	ALOX12 inh inconclusive, VDR inh inconclusive, PLK1 PBD inh 2.67µM, Sfp PPTase inh 44.7µM | TbPYK inh inconclusive | TbPYK orthogonal inconclusive
COc1cc(/C=C/[N+](=O)[O-])ccc1OC(=O)c1cccnc1	ALOX12 inh inconclusive, VDR inh 25.1µM, PLK1 PBD inh 3.36µM | VDR inh confirm 6.7 | VDR FP fluor inconclusive | VDR bla reporter inconclusive | VDR cytotox inconclusive | TbPYK inh 7.08µM | TbPYK orthogonal 15.8µM
O=C1NC(=O)C(=Cc2cc(Cl)ccc2OCc2ccc(C(=O)O)cc2)C(=O)N1	VDR inh 50.1µM, PLK1 PBD inh 7.52µM, Sfp PPTase inh 50.1µM | VDR inh confirm inconclusive | VDR FP fluor inconclusive | VDR bla reporter inactive | VDR cytotox inactive | TbPYK inh 25.1µM | TbPYK orthogonal 31.6µM
Cc1cccc(OP(N)(=O)Oc2cccc(C)c2)c1	none
C=C[C@H]1CN2CC[C@H]1C[C@@H]2CNCc1cccc(Cl)c1	none (no result: VDR inh, PLK1 PBD inh, Sfp PPTase inh)
CCN(CC)c1ccc(NC(=O)c2cccc(C)c2)cc1S(=O)(=O)Nc1ccccc1OC	ALOX12 inh inconclusive, VDR inh 50.1µM, PLK1 PBD inh 2.99µM, Sfp PPTase inh 12.6µM | VDR inh confirm inconclusive | VDR FP fluor inconclusive | VDR bla reporter inactive | VDR cytotox inactive | TbPYK inh inconclusive | TbPYK orthogonal inconclusive
Cc1ccc(/C=C2\C(=O)NC(=S)N(c3cccc(F)c3)C2=O)o1	ALOX12 inh inconclusive, PLK1 PBD inh 2.67µM, Sfp PPTase inh 17.8µM | TbPYK inh 15.8µM | TbPYK orthogonal 25.1µM
